In general, AC50 refers to the concentration at which the activity in the assay is half-maximal.

The source holds several records for some structures; these can differ, active in one and inactive in another. Calls of active or inactive are those of the source. How the source made its calls: active means hit-call score of the fitted dose curve at least 0.9, where 1 is the maximum; inactive means score below 0.9.

A short description of the test: ATG_BRE_CIS: Attagene CIS-FACTORIAL HepG2 Assay for human Bone Morphogenetic Protein (BMP) Response Element (BRE) (AID 2282933). To be noted: HepG2 BMP response element reporter, Attagene transcription factor profiling; actives raise or lower the signal. The method, then:
ATG_CIS is a cell-based, multiplexed-readout assay that uses HepG2, a human liver cell line, with measurements taken at 24 hours after chemical dosing in a 24-well plate.ATG_BRE_CIS is one of 52 assay component(s) measured or calculated from the ATG_CIS assay. It is designed to make measurements of mRNA induction, a form of inducible reporter, as detected with fluorescence intensity signals by Reverse transcription polymerase chain reaction (RT-PCR) and Capillary electrophoresis technology.Data from the assay component ATG_BRE_CIS was analyzed into 1 assay endpoint. This assay endpoint, ATG_BRE_CIS, was analyzed with bidirectional fitting relative to DMSO as the negative control and baseline of activity. Using a type of inducible reporter, measures of mRNA for gain or loss-of-signal activity can be used to understand the reporter gene at the transcription factor-level as they relate to the gene SMAD1. Furthermore, this assay endpoint can be referred to as a primary readout, because this assay has produced multiple assay endpoints where this one serves a reporter gene function. To generalize the intended target to other relatable targets, this assay endpoint is annotated to the dna binding intended target family, where the subfamily is Smad protein.
Human liver HepG2 cells are transiently transfected with multiple reporter transcription units (MRTUs) in 6-well plates using FuGene 6 reagent (Roche; 3 ml FuGene/1 mg DNA). The MRTU constructs are regulated by a cis-regulating element (promoter). […] A major difference between the CIS and TRANS system is that in CIS activities of endogenous TFs are measured, whereas the TRANS assay evaluates changes in activities of exogenous, chimeric NR-Gal4 proteins. […] At the end of 24 hour incubation, total RNA was isolated using TriZol reagent (Invitrogen). The isolated RNA is then reverse-transcribed using oligo(dT) primer and Mo-MLV reverse transcriptase (Invitrogen) with DNAse I (Ambion) treatment for 30 min. The one-tenth of the produced cDNA was amplified by PCR using Taq DNA polymerase (Invitrogen) and two reporter sequence-specific primers. The PCR products were fluorescently labeled by primer extension with 6-arboxyfluorescein (6-FAM) 5'-labeled reporter sequence-specific primer (2 min at 95 C, 20 s at 68 C and 10 min at 72 C) and these products were digested with 5U of HpaI (New England Biolabs) for 2h at 37 C. The fragments were purified using Qiaquick PCR columns (Qiagen), analyzed on an ABI 3130xL genetic analyzer (Applied Biosystems) with peak positions identified by using a set of X-rhodamine (ROX)-labeled MapMarker1000 molecular weight standards (BioVentures). The raw capillary electrophoresis data was processed using Attagraph software (Attagene).
As for `O=C(O)CCC(F)(F)C(F)(F)C(F)(F)C(F)(F)C(F)(F)F`, the outcome was inactive.

Regarding `O=C(O)CN(CCCN(CC(=O)O)CC(=O)O)CC(=O)O`, the compound was classed as inactive.

With `CCCCCCCCCC=CCC1CC(=O)OC1=O` (stereo not given), the call was inactive.

Regarding `CC[N+](CC)(CC)Cc1ccccc1`, the outcome was inactive.

`O=CC(F)(F)C(F)(F)C(F)(F)F`: the call was inactive.

Regarding `CCO[Si](C)(C)OCC`, the compound was classed as inactive.

For the compound `CC1CNCC(C)O1` (stereo not given), the compound was called inactive.

In the case of `CC(C)C=O`, the call was inactive.

For the compound `OCCN1CN(CCO)CN(CCO)C1`, the outcome was inactive.

For `CCC(=O)O`, the result was inactive.

As for `O=C(O)C(F)(F)OC(F)(F)C(F)(F)OC(F)(F)C(F)(F)OC(F)(F)C(F)(F)C(F)(F)C(F)(F)F`, the result was inactive.

As to `NS(=O)(=O)O`, the result was inactive.

As for `CC(C)c1c(C(=O)Nc2ccccc2)c(-c2ccccc2)c(-c2ccc(F)cc2)n1CC[C@@H](O)C[C@@H](O)CC(=O)O`, the result was inactive.

With `CCOC(=O)c1nc(C(Cl)(Cl)Cl)n(-c2ccc(Cl)cc2Cl)n1`, the result was inactive.

For `CCCC=O`, the compound was classed as inactive.

`CCc1ccccc1O`: the outcome was inactive.

Regarding `CN(C)CCOC(c1ccccc1)c1ccccc1`, the compound was classed as inactive.

Consider `CC(C)(c1ccc(Oc2ccc(N)cc2)cc1)c1ccc(Oc2ccc(N)cc2)cc1`, for which the outcome was inactive.

In the case of `C=COC(=O)C(C)(C)CCCCCC`, the call was inactive.

As for `NNc1nc(-c2ccc([N+](=O)[O-])cc2)cs1`, the AC50 was 18.3 µM (active).

Turning to `CCC(C)c1ccccc1O` (stereo not given), the compound was called inactive.

Consider `C[C@]12CC[C@@H]3c4ccc(O)cc4CC[C@H]3[C@@H]1C[C@@H](O)[C@@H]2O`, for which the outcome was inactive.

Regarding `Oc1cc2ccccc2cc1O`, the outcome was inactive.

As to `CS(=O)(=O)c1ccc([C@@H](CC2CCCC2)C(=O)Nc2cnccn2)cc1Cl`, the AC50 was 127 µM (active).

Turning to `c1ccc2c(c1)CCC2`, the call was inactive.

Turning to `CCCCCC(C)OC(=O)COc1ccc(Cl)c2cccnc12` (stereo not given), the result was inactive.

In the case of `C=CCOCC(CO)(CO)CO`, the outcome was inactive.

Take `Clc1ccc(Nc2nnc(Cc3ccncc3)c3ccccc23)cc1`: the outcome was inactive.

In the case of `CC(C)(C)c1ccc(O)c(O)c1`, the call was inactive and the AC50 is 47.3 µM (active).

`CCCCN(C)C`: the call was inactive.

On to `FC(F)(F)C1(F)C(F)(F)C(F)(F)C(F)(F)C1(F)F`, for which the call was inactive.

Regarding `C=CC(=O)OCC(CO)(COCC(COC(=O)C=C)(COC(=O)C=C)COC(=O)C=C)COC(=O)C=C`, the call was inactive.

As to `CCCCCCCCCCCCCC[n+]1ccccc1`, the AC50 is 1.22 µM (active).

Consider `CCc1cccc(CC)c1N(COC)C(=O)CS(=O)(=O)O`, for which the outcome was inactive.

With `CC=O`, the outcome was inactive.

For the compound `COC(=O)CC(C(C)=O)C(=O)OC` (stereo not given), the call was inactive.

With `O=S(=O)(O)c1ccc2cc(O)ccc2c1`, the outcome was inactive.

Consider `COc1ccc(C#N)cc1`, for which the result was inactive.

With `C=CC(=O)OCCC(F)(F)C(F)(F)C(F)(F)C(F)(F)C(F)(F)C(F)(F)C(F)(F)C(F)(F)F`, the compound was called inactive.

(Values after PubChem BioAssay (EPA / NIEHS).)
